Measured values published in the OligoGym collection.

molecular target: DHX35; assay: pooled miR-30 sensor sort-seq; sequence = guide strand; settings: shRNA
Note: reference of the scale not given here.

| Sequence | sensor-assay potency score (higher = more potent) |
| --- | --- |
| TAAAATATGATTCCTAAGCTTG | -0.148 |
| TAGAATGAAACCTCGCTGCATT | -0.528 |
| TAGGCGACAGTCTTTGTCCAGA | -0.612 |
| ATAAGGGTTGTAAACAACCGTT | -1.1 |
| TTGTAAACAACCGTTGTCCCAG | -0.562 |

molecular target: DICER1; assay: as above; settings: shRNA

| Sequence | sensor-assay potency score (higher = more potent) |
| --- | --- |
| TTTTCTTTACAAAAGCTCCTGA | 0.34 |
| TTATTTTGTCTGTATCCGCTAA | -0.197 |
| TTAGATTGAACATAGGATCGAT | 0.532 |
| TTCCACAGTGACTCTGACCTTC | 0.615 |
| TTGTTTTATAATATTCTGCAAA | -0.989 |
| TGTAACTTCGACCAACACCTTT | -0.933 |
| TTGACCAAGAACACCGTCCTTT | 0.276 |
| TAGATTGAACATAGGATCGATA | -1.08 |
| TTTGATTGTAAGAAAGACCATT | -0.387 |
| TTATTCTTGAATCTGTAGTTGA | 0.19 |
| TATAAATCTGATATGTTCCTGA | 0.759 |
| TTAAAGTAGAATCTCTTTCTTT | 0.229 |

molecular target: DIRAS3; assay: as above; settings: shRNA

| Sequence | sensor-assay potency score (higher = more potent) |
| --- | --- |
| TAACATAGTGAAATGAGTCCAC | 0.953 |
| TATACGTATTGACAACATGGAT | -1.16 |
| TTACAGTCCAAACAACAGCACA | -1.35 |
| TAATCTCTGATCTTCCTGTGGG | 0.371 |
| TTCCACTCCATCGCACAGGTGG | -0.748 |
| TACATCATGCTACATTTTGTTC | -1.42 |
| TTGTCAAGCAGCTTCTCAGTGG | -0.353 |
| TTGTTACCTTTGATCTTGCAGA | -0.643 |
| TTGCCGTCGCCACTCTTGCTGT | -1.2 |
| TTTAAATACATCATGCTACATT | -0.644 |
| TACTTTAAATACATCATGCTAC | -0.338 |

molecular target: DLAT; assay: as above; settings: shRNA

| Sequence | sensor-assay potency score (higher = more potent) |
| --- | --- |
| TTGTGTAAGATCAATCCCTTTC | -0.362 |
| TCTTTTTCTACAATGATACAGA | -0.772 |
| TTTCTCTACTGCCAACTTCTTT | -1.09 |
| TGATTTTGTCTTATAACTGTGT | 0.275 |
| TTGATTGCATTAATCGCTGTGC | 0.199 |
| TATCTTATTAAGTTCTTTCCGT | 0.0125 |
| TTTGATTGCATTAATCGCTGTG | 0.738 |
| TTTAAATCTGTTACTTCGGTTG | -0.374 |
| TAGGTGTGATGAGTCCTGCAGG | -0.602 |
| ATATCTGTGAAGACACCTGTAG | -0.267 |
| TATCTGTGAAGACACCTGTAGG | -1.1 |
| TTGTCTTATAACTGTGTCCATC | -1.31 |
